Measurements reported in the supplement of paper PMC10849652.
About 7,900 targets were measured; listed, in parts, are those with a hit and a random draw of the rest. About 0.6% of all pairs of compound and target were hits.

Experiments:
Experiment in all cases: log2 fold change, soluble protein after heating vs DMSO (PISA); higher = thermal stabilisation; K562 cells, 10 uM, 30 min; active = over 0.2 and 3.5 SD of the protein, either way, in both replicates (recomputed)
[1] = compound: C1=CC=C(C=C1)[C@H](COC2=CC3=C(C=C2)NC(=O)N3)NC(=O)C4=CC=CN(C4=O)CC5=CC(=C(C=C5)F)F
Procedure, shortened: (§1)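 Soluble protein was defined as the supernatant after 21,000xg for 90 min. It came from K562 cells at 2×10^6 cells/mL given 10 μM compound for 30 min, heated in aliquots for 3 min across 48°C-58°C, pooled, and extracted in PBS with 0.5% NP-40 at 4°C, and was quantified by TMTpro 16plex LC-MS/MS with equalised channel sums. Thermal stability against control samples, from duplicates, is reported as log2 fold change.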

[2] = compound: CC1=C(SC2=C1C(=N[C@H](C3=NN=C(N32)C)CC(=O)N)C4=CC=C(C=C4)Cl)C
Procedure, shortened: as §1

[3] = compound: CC1=C2C(=CC=C1)N=C(N(C2=O)C3=CC=CC=C3C)CN4C=NC5=C(N=CN=C54)N
Procedure, shortened: as §1

[4] = compound: Cc1sc2c(c1C)C(c1ccc(Cl)cc1)=N[C@@H](CC(=O)OC(C)(C)C)c1nnc(C)n1-2
Procedure, shortened: as §1

[5] = compound: c1ccc([C@@H]2C[C@H]2NC2CCNCC2)cc1
Procedure, shortened: as §1

Measured: log2 fold change

NKAP (UniProt Q8N5F7)
Sequence of UniProt Q8N5F7 (Q8N5F7 whole entry, looked up): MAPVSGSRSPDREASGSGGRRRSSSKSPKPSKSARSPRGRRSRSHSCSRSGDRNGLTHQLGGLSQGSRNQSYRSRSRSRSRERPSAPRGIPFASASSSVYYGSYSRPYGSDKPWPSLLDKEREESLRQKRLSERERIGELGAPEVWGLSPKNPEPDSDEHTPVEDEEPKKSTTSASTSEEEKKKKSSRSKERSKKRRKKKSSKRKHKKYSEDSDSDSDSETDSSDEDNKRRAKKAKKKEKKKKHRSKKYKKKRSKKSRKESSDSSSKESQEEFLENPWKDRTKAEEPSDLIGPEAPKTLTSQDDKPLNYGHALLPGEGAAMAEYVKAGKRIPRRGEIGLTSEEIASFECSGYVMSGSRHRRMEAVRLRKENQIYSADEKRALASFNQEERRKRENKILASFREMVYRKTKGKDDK
inactive: [1] -0.013 | [2] 0.148 | [3] 0.049 | [4] 0.078 | [5] 0.171

NOS1AP (UniProt O75052)
inactive: [1] -0.109 | [2] 0.025 | [3] 0.362 | [4] -0.141 | [5] -0.178

MRPL47 (UniProt Q9HD33)
inactive: [1] 0.042 | [2] -0.108 | [3] -0.131 | [4] 0.087 | [5] -0.01

NIPSNAP2 (UniProt C9J7B1)
inactive: [1] -0.069

NCAPG (UniProt Q9BPX3)
inactive: [1] -0.033 | [2] 0.019 | [3] 0.101 | [4] -0.002 | [5] -0.002

MOB3B (UniProt Q86TA1)
Sequence of UniProt Q86TA1 (Q86TA1 whole entry, looked up): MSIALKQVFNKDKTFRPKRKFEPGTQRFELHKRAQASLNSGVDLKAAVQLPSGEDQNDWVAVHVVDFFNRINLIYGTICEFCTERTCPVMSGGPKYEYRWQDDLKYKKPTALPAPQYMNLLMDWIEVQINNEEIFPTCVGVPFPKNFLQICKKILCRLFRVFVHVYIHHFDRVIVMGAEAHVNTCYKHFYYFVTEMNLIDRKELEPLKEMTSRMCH
inactive: [1] 0 | [2] 0.029 | [3] 0.178 | [4] 0.041 | [5] -0.088

NDUFB10 (UniProt O96000)
inactive: [1] 0.048 | [2] 0.009 | [3] 0.06 | [4] -0.031 | [5] 0.002

OGFOD2 (UniProt Q6N063)
Sequence of UniProt Q6N063 (Q6N063 whole entry, looked up): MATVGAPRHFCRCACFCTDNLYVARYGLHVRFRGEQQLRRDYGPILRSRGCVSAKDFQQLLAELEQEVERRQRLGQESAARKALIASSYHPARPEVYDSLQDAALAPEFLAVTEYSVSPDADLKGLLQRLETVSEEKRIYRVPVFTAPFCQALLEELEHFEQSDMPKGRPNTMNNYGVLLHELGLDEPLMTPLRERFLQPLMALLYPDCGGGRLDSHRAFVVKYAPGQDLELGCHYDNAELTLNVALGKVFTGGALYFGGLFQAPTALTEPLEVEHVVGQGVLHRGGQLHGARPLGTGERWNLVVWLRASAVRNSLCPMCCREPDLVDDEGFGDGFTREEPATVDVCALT
inactive: [1] 0.124 | [2] 0.097 | [3] 0.024 | [4] 0.091 | [5] 0.053

NHLRC2 (UniProt Q8NBF2)
inactive: [1] -0.027 | [2] 0.038 | [3] 0.127 | [4] 0.009 | [5] 0.024

OVCA2 (UniProt Q8WZ82)
inactive: [1] -0.152

MRPS15 (UniProt P82914)
inactive: [1] -0.035 | [2] 0.077 | [3] -0.056 | [4] 0.066 | [5] -0.097

OSTM1 (UniProt Q86WC4)
inactive: [1] 0.023 | [2] 0.036 | [3] 0.058 | [4] -0.091 | [5] -0.013

NAPG (UniProt Q99747)
inactive: [1] -0.036 | [2] 0.044 | [3] 0.073 | [4] -0.023 | [5] -0.077

OXR1 (UniProt Q8N573)
Sequence of UniProt Q8N573 (Q8N573 whole entry, looked up): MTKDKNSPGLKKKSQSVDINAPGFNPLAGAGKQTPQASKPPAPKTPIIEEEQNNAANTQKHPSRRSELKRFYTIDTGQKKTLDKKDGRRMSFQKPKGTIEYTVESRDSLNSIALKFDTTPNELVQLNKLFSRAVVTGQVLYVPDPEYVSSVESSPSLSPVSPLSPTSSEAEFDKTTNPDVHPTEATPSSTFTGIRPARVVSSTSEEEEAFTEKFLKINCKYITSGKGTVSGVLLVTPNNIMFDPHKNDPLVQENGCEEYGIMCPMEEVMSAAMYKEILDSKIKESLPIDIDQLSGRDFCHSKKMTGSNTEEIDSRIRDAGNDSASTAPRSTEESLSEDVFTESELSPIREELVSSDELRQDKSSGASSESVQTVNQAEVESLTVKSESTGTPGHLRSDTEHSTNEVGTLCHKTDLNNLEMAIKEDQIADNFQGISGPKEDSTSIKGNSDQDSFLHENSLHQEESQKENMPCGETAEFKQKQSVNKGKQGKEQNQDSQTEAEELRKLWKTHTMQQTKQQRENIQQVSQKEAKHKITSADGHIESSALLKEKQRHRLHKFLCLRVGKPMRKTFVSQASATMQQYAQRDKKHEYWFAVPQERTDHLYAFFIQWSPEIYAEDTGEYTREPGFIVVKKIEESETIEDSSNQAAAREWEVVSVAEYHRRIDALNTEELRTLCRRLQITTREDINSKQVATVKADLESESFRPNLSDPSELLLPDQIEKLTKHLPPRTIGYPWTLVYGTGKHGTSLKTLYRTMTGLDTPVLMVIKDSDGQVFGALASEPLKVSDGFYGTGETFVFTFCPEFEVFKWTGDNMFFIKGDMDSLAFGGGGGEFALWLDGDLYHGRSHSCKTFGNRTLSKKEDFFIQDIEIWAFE
inactive: [1] -0.021 | [2] 0.026 | [3] 0.039 | [4] -0.041 | [5] -0.069

NKTR (UniProt P30414)
inactive: [1] 0.014

NA (UniProt J3KR12)
inactive: [1] -0.042

NAA11 (UniProt Q9BSU3)
inactive: [1] 0.009 | [2] 0.042 | [3] 0.049 | [4] -0.12 | [5] -0.049

NUCKS1 (UniProt Q9H1E3)
inactive: [1] 0.044 | [2] -0.053 | [3] 0.032 | [4] -0.029 | [5] -0.007

OTUD6B (UniProt Q8N6M0)
inactive: [1] -0.051 | [2] 0.022 | [3] 0.11 | [4] 0.03 | [5] -0.153

MTOR (UniProt P42345)
inactive: [1] -0.044 | [2] 0.021 | [3] 0.092 | [4] -0.001 | [5] -0.028

NPM3 (UniProt O75607)
inactive: [1] 0.066 | [2] -0.08 | [3] -0.087 | [4] 0.107 | [5] -0.019

MYSM1 (UniProt Q5VVJ2)
inactive: [1] 0.07

NR2C2 isoform 2 (UniProt P49116)
inactive: [1] -0.011 | [2] 0.046 | [3] 0.059 | [4] 0.042 | [5] 0.024

NRGN (UniProt Q92686)
inactive: [1] 0.048

NFATC2IP (UniProt Q8NCF5)
Sequence of UniProt Q8NCF5 (Q8NCF5 whole entry, looked up): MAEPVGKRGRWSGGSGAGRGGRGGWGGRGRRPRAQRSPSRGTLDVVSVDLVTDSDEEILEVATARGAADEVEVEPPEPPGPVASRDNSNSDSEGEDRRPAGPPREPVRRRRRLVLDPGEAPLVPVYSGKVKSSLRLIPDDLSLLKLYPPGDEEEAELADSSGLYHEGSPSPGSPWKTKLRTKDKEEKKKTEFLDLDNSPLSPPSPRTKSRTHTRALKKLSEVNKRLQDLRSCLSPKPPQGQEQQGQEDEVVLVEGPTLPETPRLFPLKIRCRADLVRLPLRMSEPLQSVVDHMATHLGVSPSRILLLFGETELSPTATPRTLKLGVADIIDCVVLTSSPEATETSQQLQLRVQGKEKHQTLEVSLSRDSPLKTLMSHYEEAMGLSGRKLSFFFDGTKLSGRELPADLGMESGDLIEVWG
inactive: [1] -0.051 | [2] 0.18 | [3] 0.039 | [4] -0.088 | [5] 0.156

MORC2 (UniProt Q9Y6X9)
inactive: [1] -0.293

OTUD4 (UniProt Q01804)
Sequence of UniProt Q01804 (Q01804 whole entry, looked up): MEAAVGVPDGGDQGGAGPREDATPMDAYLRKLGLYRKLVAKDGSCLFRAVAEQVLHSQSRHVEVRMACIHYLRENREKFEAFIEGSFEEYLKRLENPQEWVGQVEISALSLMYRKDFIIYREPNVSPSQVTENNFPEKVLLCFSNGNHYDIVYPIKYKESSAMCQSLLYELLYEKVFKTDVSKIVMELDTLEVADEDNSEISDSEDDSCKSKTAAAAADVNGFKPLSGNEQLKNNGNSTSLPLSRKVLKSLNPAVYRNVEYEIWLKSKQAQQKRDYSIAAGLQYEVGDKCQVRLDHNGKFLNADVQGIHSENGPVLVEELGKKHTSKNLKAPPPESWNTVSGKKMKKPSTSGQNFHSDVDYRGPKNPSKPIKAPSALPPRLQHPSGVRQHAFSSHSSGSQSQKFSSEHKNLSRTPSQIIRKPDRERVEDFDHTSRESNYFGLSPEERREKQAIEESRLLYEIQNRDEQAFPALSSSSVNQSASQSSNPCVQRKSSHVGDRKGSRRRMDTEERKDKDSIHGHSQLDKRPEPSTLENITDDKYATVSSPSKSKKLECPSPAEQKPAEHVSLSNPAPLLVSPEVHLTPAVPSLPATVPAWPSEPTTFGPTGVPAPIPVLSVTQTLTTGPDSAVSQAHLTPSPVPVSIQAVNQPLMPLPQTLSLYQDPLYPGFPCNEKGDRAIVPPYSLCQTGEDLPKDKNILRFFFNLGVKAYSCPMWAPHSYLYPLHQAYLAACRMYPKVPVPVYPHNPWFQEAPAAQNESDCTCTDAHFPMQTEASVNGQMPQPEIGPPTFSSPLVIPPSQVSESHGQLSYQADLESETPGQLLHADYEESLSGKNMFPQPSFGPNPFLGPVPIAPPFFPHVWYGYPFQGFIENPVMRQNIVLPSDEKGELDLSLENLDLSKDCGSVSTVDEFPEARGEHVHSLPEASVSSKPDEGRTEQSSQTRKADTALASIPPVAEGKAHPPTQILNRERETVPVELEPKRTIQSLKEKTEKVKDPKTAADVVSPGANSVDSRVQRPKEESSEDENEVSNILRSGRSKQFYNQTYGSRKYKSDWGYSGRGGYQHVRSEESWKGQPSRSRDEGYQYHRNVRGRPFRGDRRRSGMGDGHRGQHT
inactive: [1] 0.033 | [2] -0.034 | [3] -0.05 | [4] 0.111 | [5] 0.011

OXSM (UniProt Q9NWU1)
inactive: [1] 0.072 | [2] -0.007 | [3] 0.045 | [4] -0.007 | [5] 0.036

NRDC isoform 2 (UniProt O43847)
inactive: [1] -0.058 | [2] 0.04 | [3] 0.037 | [4] -0.023 | [5] 0

MSH6 (UniProt P52701)
inactive: [1] -0.24 | [2] 0.08 | [3] 0.127 | [4] -0.056 | [5] -0.008

NAP1L1 (UniProt P55209)
Sequence of UniProt P55209 (P55209 whole entry, looked up): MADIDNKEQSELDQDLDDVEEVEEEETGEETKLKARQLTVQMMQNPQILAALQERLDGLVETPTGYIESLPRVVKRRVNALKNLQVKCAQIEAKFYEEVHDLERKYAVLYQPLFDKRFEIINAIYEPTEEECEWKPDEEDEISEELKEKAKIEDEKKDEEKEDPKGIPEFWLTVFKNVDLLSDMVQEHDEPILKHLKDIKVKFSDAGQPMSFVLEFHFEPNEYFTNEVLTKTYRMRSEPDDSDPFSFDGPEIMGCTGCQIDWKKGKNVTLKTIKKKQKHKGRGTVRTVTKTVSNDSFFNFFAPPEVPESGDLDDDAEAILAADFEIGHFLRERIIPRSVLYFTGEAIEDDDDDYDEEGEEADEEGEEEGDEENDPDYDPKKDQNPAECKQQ
inactive: [1] -0.072 | [2] 0.003 | [3] 0.17 | [4] 0.013 | [5] 0.009

NDUFA4 (UniProt O00483)
Sequence of UniProt O00483 (O00483 whole entry, looked up): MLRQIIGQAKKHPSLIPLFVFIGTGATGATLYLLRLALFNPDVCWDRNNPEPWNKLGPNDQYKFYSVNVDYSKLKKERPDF
inactive: [1] 0 | [2] 0.005 | [3] 0.014 | [4] -0.031 | [5] 0.046

MINK1 (UniProt Q8N4C8)
inactive: [1] -0.036 | [2] 0.024 | [3] -0.01 | [4] 0.037 | [5] 0.005

NA (UniProt B2RBV5)
inactive: [1] 0.002

NUP210 (UniProt Q8TEM1)
inactive: [1] -0.083 | [2] 0.059 | [3] 0.037 | [4] -0.013 | [5] -0.028

NNT (UniProt Q13423)
inactive: [1] -0.014 | [2] 0.091 | [3] 0.044 | [4] -0.028 | [5] 0

MRPL46 (UniProt Q9H2W6)
inactive: [1] 0 | [2] -0.1 | [3] -0.037 | [4] 0.009 | [5] 0.026

NUMA1 (UniProt Q14980)
inactive: [1] 0.027 | [2] -0.05 | [3] -0.009 | [4] 0.022 | [5] 0.014

NDUFB1 (UniProt O75438)
Sequence of UniProt O75438 (O75438 whole entry, looked up): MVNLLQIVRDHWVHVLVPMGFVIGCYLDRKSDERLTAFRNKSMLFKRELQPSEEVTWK
inactive: [1] -0.004 | [2] -0.059 | [3] -0.056 | [4] -0.138 | [5] 0.055

MORC3 (UniProt Q14149)
inactive: [1] -0.043 | [2] 0.014 | [3] 0.132 | [4] 0.017 | [5] 0.062

NCAPH (UniProt Q15003)
Sequence of UniProt Q15003 (Q15003 whole entry, looked up): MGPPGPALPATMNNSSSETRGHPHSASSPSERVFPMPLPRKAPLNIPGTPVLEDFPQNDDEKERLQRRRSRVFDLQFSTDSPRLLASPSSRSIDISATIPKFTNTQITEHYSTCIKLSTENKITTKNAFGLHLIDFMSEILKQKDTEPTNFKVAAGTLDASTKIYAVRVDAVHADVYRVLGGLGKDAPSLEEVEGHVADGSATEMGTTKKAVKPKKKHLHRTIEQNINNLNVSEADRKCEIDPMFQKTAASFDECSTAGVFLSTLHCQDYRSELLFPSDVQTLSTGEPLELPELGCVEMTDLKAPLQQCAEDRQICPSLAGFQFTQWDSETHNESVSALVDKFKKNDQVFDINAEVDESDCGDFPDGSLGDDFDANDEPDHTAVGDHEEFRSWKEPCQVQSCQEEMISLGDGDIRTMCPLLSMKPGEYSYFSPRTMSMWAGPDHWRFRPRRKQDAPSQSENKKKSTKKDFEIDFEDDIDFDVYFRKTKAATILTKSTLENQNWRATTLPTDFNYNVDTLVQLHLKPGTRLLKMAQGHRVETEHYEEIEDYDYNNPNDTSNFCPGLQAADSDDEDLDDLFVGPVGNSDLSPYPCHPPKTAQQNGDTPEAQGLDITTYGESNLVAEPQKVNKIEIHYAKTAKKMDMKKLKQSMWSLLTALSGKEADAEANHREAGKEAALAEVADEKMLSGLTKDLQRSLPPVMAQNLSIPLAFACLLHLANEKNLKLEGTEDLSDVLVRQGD
inactive: [1] -0.067 | [2] 0.011 | [3] 0.109 | [4] -0.007 | [5] 0.001

NMT2 (UniProt O60551)
inactive: [1] -0.045 | [2] 0.053 | [3] 0.092 | [4] 0.026 | [5] -0.107

MRPL50 (UniProt Q8N5N7)
inactive: [1] 0.11 | [2] 0.01 | [3] -0.079 | [4] -0.022 | [5] -0.05

NDUFA6 (UniProt P56556)
Sequence of UniProt P56556 (P56556 whole entry, looked up): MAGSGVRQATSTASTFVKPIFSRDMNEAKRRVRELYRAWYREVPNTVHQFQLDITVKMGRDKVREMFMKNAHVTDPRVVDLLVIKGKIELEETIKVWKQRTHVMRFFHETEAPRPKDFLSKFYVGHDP
inactive: [1] -0.017 | [2] 0.121 | [3] 0.104 | [4] -0.067 | [5] -0.039

MRPS22 (UniProt P82650)
inactive: [1] -0.016 | [2] 0.05 | [3] -0.037 | [4] 0.087 | [5] -0.063

NIBAN1 (UniProt Q9BZQ8)
inactive: [1] -0.017 | [2] 0.015 | [3] 0.056 | [4] 0.028 | [5] 0.03

ORC3 isoform 2 (UniProt Q9UBD5)
inactive: [1] -0.098 | [2] 0.032 | [3] 0.107 | [4] 0.013 | [5] -0.079

NDUFAF6 (UniProt Q330K2)
inactive: [1] -0.048 | [2] 0.003 | [3] -0.006 | [4] 0.063 | [5] 0.024

P4HA2 (UniProt O15460)
inactive: [1] 0.006 | [2] -0.033 | [3] -0.014 | [4] -0.007 | [5] -0.043

MRPS21 (UniProt P82921)
inactive: [1] -0.238 | [2] 0.032 | [3] 0.013 | [4] 0.116 | [5] -0.016

NDUFB7 (UniProt P17568)
inactive: [1] -0.032 | [2] -0.01 | [3] -0.004 | [4] -0.015 | [5] 0.03

MYH10 isoform 3 (UniProt P35580)
inactive: [1] -0.003 | [2] 0.043 | [3] 0.056 | [4] -0.023 | [5] -0.013

NOLC1 isoform 2 (UniProt Q14978)
inactive: [1] 0 | [2] -0.029 | [3] 0.002 | [4] -0.012 | [5] 0.108

OSTC (UniProt Q9NRP0)
Sequence of UniProt Q9NRP0 (Q9NRP0 whole entry, looked up): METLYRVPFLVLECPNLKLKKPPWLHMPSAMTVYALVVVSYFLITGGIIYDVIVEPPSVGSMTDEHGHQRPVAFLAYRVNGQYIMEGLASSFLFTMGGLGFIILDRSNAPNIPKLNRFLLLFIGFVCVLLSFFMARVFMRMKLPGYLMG
inactive: [1] -0.031 | [2] 0.048 | [3] 0.063 | [4] -0.213 | [5] 0.048

NUDT16 (UniProt Q96DE0)
inactive: [1] 0.029 | [2] 0.085 | [3] -0.045 | [4] -0.075 | [5] -0.006

NOSIP (UniProt Q9Y314)
inactive: [1] 0.056 | [2] 0.043 | [3] 0.179 | [4] -0.043 | [5] 0.016

NUP205 (UniProt Q92621)
inactive: [1] -0.004 | [2] 0.035 | [3] 0.08 | [4] -0.043 | [5] 0.008

NFYB (UniProt P25208)
inactive: [1] -0.015 | [2] -0.119 | [3] -0.165 | [4] -0.048 | [5] 0.057
